According to PubChem BioAssay AID1159580 (chemical genetic matrix, 2015):
“And” between values parts separate entries of the source, which are not always exact repeats. Identical values can stand only once. About 2,000 (36%) of roughly 5,500 compounds were called active. Another 18% or so got no clear call; they are omitted. No stated cut-off is given here; in the data, active means normalized growth mostly below about 0.91 (no sharp cut-off); inconclusive means no clear call, values can overlap the other calls; inactive means mostly above about 0.92. This is one part of the list.

Experiment: chemical genetic growth profiling, strain panel (AID 1159580);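 further: tested at 20 µM; growth read once vehicle control cultures reached saturation at 30 °C; 1 = growth at the plate median or of vehicle wells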
Conditions: S. cerevisiae deletion strains, growth OD

Measured: normalized growth

Cc1c(NC(=O)c2cccnc2)c(=O)n(-c2ccccc2)n1C
inactive: locus YAL013W, strain DEP1, stronger effect = lower value 0.996 | locus YAL021C, strain ccr4, stronger effect = lower value 1.02 | locus YAL026C, strain drs2, stronger effect = lower value 0.999 | locus YAL030W, strain snc1, stronger effect = lower value 1 | locus YBL061C, strain skt5, stronger effect = lower value 1 | locus YBR009C, strain hhf1, stronger effect = lower value 0.966 | locus YBR021W, strain FUR4, stronger effect = lower value 1.03 | locus YBR023C, strain chs3, stronger effect = lower value 1.01 | locus YBR171W, strain sec66, stronger effect = lower value 1 | locus YBR229C, strain ROT2, stronger effect = lower value 0.964 | locus YBR231C, strain swc5, stronger effect = lower value 1.01 | locus YBR279W, strain paf1, stronger effect = lower value 0.999 | locus YCL011C, strain gbp2, stronger effect = lower value 1 | locus YCL016C, strain dcc1, stronger effect = lower value 0.999 | locus YCL029C, strain bik1, stronger effect = lower value 0.997 | locus YCL061C, strain MRC1, stronger effect = lower value 1 | locus YCL069W, strain vba3, stronger effect = lower value 0.989 | locus YCR088W, strain abp1, stronger effect = lower value 0.997 | locus YDL005C, strain med2, stronger effect = lower value 1 | locus YDL035C, strain GPR1, stronger effect = lower value 0.992 | locus YDL040C, strain nat1, stronger effect = lower value 0.988 | locus YDL074C, strain BRE1, stronger effect = lower value 0.949 | locus YDL101C, strain DUN1, stronger effect = lower value 0.981 | locus YDL134C, strain PPH21, stronger effect = lower value 1.01 | locus YDL185W, strain tfp1, stronger effect = lower value 0.983 | locus YDL192W, strain arf1, stronger effect = lower value 0.994 | locus YDR001C, strain nth1, stronger effect = lower value 0.992 | locus YDR069C, strain doa4, stronger effect = lower value 1.01 | locus YDR101C, strain arx1, stronger effect = lower value 0.988 | locus YDR137W, strain rgp1, stronger effect = lower value 0.992 | locus YDR159W, strain sac3, stronger effect = lower value 1 | locus YDR162C, strain NBP2, stronger effect = lower value 1 | locus YDR195W, strain ref2 0.998 | locus YDR297W, strain sur2, stronger effect = lower value 0.999 | locus YDR318W, strain mcm21, stronger effect = lower value 1 | locus YDR334W, strain swr1, stronger effect = lower value 0.999 | locus YDR335W, strain msn5, stronger effect = lower value 0.997 | locus YDR388W, stronger effect = lower value 1 | locus YDR392W, strain spt3, stronger effect = lower value 0.934 | locus YDR502C, strain sam2, stronger effect = lower value 0.994 | locus YEL003W, strain gim4, stronger effect = lower value 1 | locus YEL037C, strain rad23, stronger effect = lower value 0.994 | locus YEL061C, strain CIN8 (second series), stronger effect = lower value 1 | locus YEL061C, strain CIN8, stronger effect = lower value 0.98 | locus YER015W, strain faa2, stronger effect = lower value 1 | locus YER016W, strain bim1, stronger effect = lower value 1 | locus YER110C, stronger effect = lower value 0.997 | locus YER111C, strain swi4, stronger effect = lower value 0.997 | locus YER155C, strain BEM2 (second series), stronger effect = lower value 1.02 | locus YER155C, strain BEM2, stronger effect = lower value 1 | locus YER167W, strain BCK2, stronger effect = lower value 1 | locus YFR010W, strain ubp6, stronger effect = lower value 0.997 | locus YGL078C, strain dbp3, stronger effect = lower value 0.988 | locus YGL086W, strain mad1, stronger effect = lower value 0.985 | locus YGL167C, strain pmr1, stronger effect = lower value 1 | locus YGL173C, strain kem1, stronger effect = lower value 1.01 | locus YGL227W, strain vid30, stronger effect = lower value 0.998 | locus YGL240W, strain doc1, stronger effect = lower value 1.01 | locus YGL248W, strain PDE1, stronger effect = lower value 0.974 | locus YGL253W, strain hxk2, stronger effect = lower value 1 | locus YGR078C, strain PAC10, stronger effect = lower value 0.97 | locus YGR135W, strain pre9, stronger effect = lower value 1.07 | locus YGR252W, strain gcn5, stronger effect = lower value 1.02 | locus YHR013C, strain ard1, stronger effect = lower value 0.96 | locus YHR027C, strain rpn1, stronger effect = lower value 1.01 | locus YHR030C, strain SLT2, stronger effect = lower value 1 and 1.04 | locus YHR079C, strain IRE1 (second series), stronger effect = lower value 0.992 | locus YHR079C, strain IRE1, stronger effect = lower value 1.02 | locus YHR094C, strain hxt1, stronger effect = lower value 0.998 | locus YHR129C, strain ARP1, stronger effect = lower value 1 | locus YHR142W, strain chs7, stronger effect = lower value 1 | locus YHR200W, strain rpn10, stronger effect = lower value 0.992 | locus YIL066C, strain RNR3, stronger effect = lower value 0.974 | locus YIL073C, strain SPO22, stronger effect = lower value 1.04 | locus YIL125W, strain kgd1, stronger effect = lower value 0.987 | locus YIR030C, strain dcg1, stronger effect = lower value 0.999 | locus YJL092W, strain hpr5, stronger effect = lower value 1 | locus YJL095W, strain BCK1 (second series), stronger effect = lower value 1 | locus YJL095W, strain BCK1, stronger effect = lower value 0.964 and 1.04 | locus YJL115W, strain asf1, stronger effect = lower value 1 | locus YJL129C, strain trk1, stronger effect = lower value 1.01 | locus YJL134W, strain LCB3, stronger effect = lower value 0.995 | locus YJL154C, strain vps35, stronger effect = lower value 0.989 | locus YJL164C, strain tpk1, stronger effect = lower value 1.01 | locus YJL166W, strain qcr8, stronger effect = lower value 1.01 | locus YJL168C, strain set2, stronger effect = lower value 0.987 | locus YJL187C, strain SWE1 (second series), stronger effect = lower value 0.95 | locus YJL187C, strain SWE1, stronger effect = lower value 0.999 | locus YJR043C, strain POL32, stronger effect = lower value 0.924
